Laboratory results published in PubChem BioAssay (NCATS).
Where “and” joins values, the source holds several entries; their conditions need not be identical. Identical values can stand only once. Inconclusive results are not listed. Calls of active or inactive are those of the source. Unless noted, calls follow the shape of the dose curve; as a rule, active = well fitted curve in the direction sought with a large enough effect; inconclusive = small, poorly fitted or top-dose-only effect, or another doubt; inactive = no such curve, though single readings can be large; an effect the other way counts as inactive or inconclusive.

How the values were obtained:
[1] = target: Voltage-gated inwardly rectifying potassium channel KCNH2 (Homo sapiens) (UniProt Q12809); assay: qHTS Assay for Small Molecule Inhibitors of the Human hERG Channel Activity (AID 588834);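 also: potency is read from the fitted curve at half-maximal effect; lower thallium flux fluorescence means stronger hERG block; nearly all actives have a fitted effect of over 50% in size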
Method in brief: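 U2OS cells transduced with hERG via BacMam (MOI ~100), plated 2000/well, loaded with FluxOR thallium dye, compound ~10 min, then stimulation buffer; fluorescence decrease read kinetically; AC50 from Hill fits.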

[2] = target: Luciferin 4-monooxygenase (Photinus pyralis) (UniProt P08659); assay: Biochemical firefly luciferase enzyme assay for NPC (AID 624030); also: nearly all actives have a fitted effect of over 70% in size; also: potency is read from the fitted curve at half-maximal effect
Method in brief: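 Purified P. pyralis luciferase at 10 nM in 50 mM Tris Acetate (final), luminescence read within 5 minutes of enzyme addition to compounds. Activity normalised to PTC124 versus DMSO; concentration-response curves classed by r2, magnitude and activity.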

[3] = S16 Schwann cell viability assay (CellTiter-Glo assay) (AID 624031); also: nearly all actives have a fitted effect of over 70% in size; also: potency is read from the fitted curve at half-maximal effect
Method in brief: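 Native S16 rat Schwann cells, 500-750 cells/well in DMEM with 10% FBS, dosed with compound after overnight culture and incubated 24h at 37 degree Celsius/5% CO2. Viability by CellTiter-Glo luminescence; % activity normalized to no-cell wells and DMSO-treated cells.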

[4] = S16 Schwann cell PMP22 intronic element firefly luciferase assay (AID 624032); also: nearly all actives have a fitted effect of over 30% in size; also: potency is read from the fitted curve at half-maximal effect
Method in brief: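 Rat S16 Schwann cells stably carrying firefly luciferase driven by a PMP22 intronic element, in 10% FBS, treated 24 h at 37 C. ONE-Glo luminescence normalized to PTC124 control and DMSO (0%); curves classed by r2, magnitude and activity.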

[5] = qHTS assay for small molecule agonists of the antioxidant response element (ARE) signaling pathway (AID 651741; active = well fitted activation curve with a large enough effect in the signal ratio; the % refers to the signal ratio; also: potency is read from the fitted curve at half-maximal effect; as to activation: % of control where 0% means no effect)
Method in brief: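 CellSensor ARE-bla HepG2 cells (2,000/well) carrying ARE-driven beta-lactamase, exposed 16 h at 37 C. LiveBLAzer B/G FRET substrate added for 2 h at room temperature; fluorescence intensity read.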

[6] = Cytotoxicity counterscreen for NFkB agonists and antagonists (AID 624476); also: potency is read from the fitted curve at half-maximal effect
[7] = Cell Proliferation Assay against the TMD8 Cell Line (AID 651645); settings: TMD8 DLBCL cell line proliferation/viability; at 46.1 µM (top of the series) unless noted;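 also: cells exposed to compound for 48 h before reading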
Method in brief: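 TMD8 ABC DLBCL cells, 500 per well in phenol red-free RPMI with 5% FBS, were treated with compound by pin transfer and incubated 48 hours at 37C, 5% CO2. Viability was read by CellTiter-Glo luminescence, normalised to DMSO (100%) and 9.2 uM bortezomib (0%).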

[8] = Cell Proliferation Assay against the HBL1 Cell Line (AID 651646); settings: HBL1 DLBCL cells; at 46.1 µM (top of the series) unless noted;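 also: cells exposed to compound for 48 h before reading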
Method in brief: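 HBL1 ABC DLBCL cells, 500/well in RPMI with 5% FBS, treated for 48 h at 37C. Viability read by CellTiter-Glo luminescence, normalized to DMSO as 100% and 9.2 uM bortezomib as 0%.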

[9] = Cell Proliferation Assay against the TMD8 Cell Line (Caspase readout at 8 hrs) (AID 651713); also: potency is read from the fitted curve at half-maximal effect
Method in brief: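 TMD8 cells in RPMI plus 5% FBS were treated with compound for 8 h at 37C. Caspase 3/7 activation was read by Caspase-Glo luminescence. Percent activity was scaled from DMSO (0%) to 9.2 uM bortezomib final (100%).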

[10] = qHTS Assay for Identification of Small Molecule Agonists for NFkB Signaling Pathway. (AID 624478); also: 0% is about no effect
Method in brief: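 NFkB-bla ME-180 cells carry a beta-lactamase reporter. They received compound plus TNF alpha at 10 pM final (its EC50) for 5 h at 37 C. Reporter activity was read as 460/530 nm emission ratio after 2 h LiveBLAzer substrate loading.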

[11] = target: Glutaminase kidney isoform, mitochondrial (Homo sapiens) (UniProt O94925); assay: qHTS for Inhibitors of Glutaminase (GLS): LOPAC Validation (AID 624146);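 also: glutamate product detected by oxidase and peroxidase coupled Amplex red fluorescence gain; % is scaled to controls: 0 for no effect and ±100 for the full control effect; nearly all actives have a fitted effect of over 60% in size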
Method in brief: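 Glutamate formation by hKGA was monitored fluorometrically using coupled glutamate oxidase, HRP and Amplex Red. Substrate was added as 1 mM L-glutamine solution; incubation was 30 min at RT after an initial read.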

[12] = qHTS of Trypanosoma Brucei Inhibitors: LOPAC Validation (AID 624147); also: 0% is about no effect
Method in brief: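 Luminescent Kinase-Glo Plus end-point after 45 min room-temperature reaction of T. brucei pyruvate kinase started with 130 uM ADP (final). Buffer TEA 50 mM pH 7.2 with KCl, MgCl2, BSA, Tween-20; titration-based qHTS with fitted concentration-effect curves.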

[13] = HTS Assay for Allosteric Antagonists of the Human D2 Dopamine Receptor: Hit Validation in HTRF (AID 624455);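 also: stable D1 dopamine receptor cell line scored for blocking the D1 response; % is scaled to controls: 0 for no effect and ±100 for the full control effect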
Method in brief: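 Hit validation in cells stably expressing the D1 dopamine receptor, run in HTRF format. Compounds were tested for their ability to inhibit the D1-mediated response.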

[14] = qHTS Assay for Identification of Small Molecule Antagonists for NFkB Signaling Pathway. (AID 624479; calls by dose curve;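 also: pathway stimulated with TNF alpha; potency is read from the fitted curve at half-maximal effect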)
[15] = Cell Proliferation Assay against the TMD8 Cell Line (Caspase readout at 16 hrs) (AID 651712); also: potency is read from the fitted curve at half-maximal effect
Method in brief: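 TMD8 cells in RPMI with 5% FBS were treated with compound for 16 h at 37 C, then caspase 3/7 activation was read by Caspase-Glo luminescence. Percent activity was scaled to DMSO (0%) and 9.2 uM bortezomib final (100%).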

[16] = qHTS assay for small molecule activators of the p53 signaling pathway (AID 651743; active = well fitted activation curve with a large enough effect in the signal ratio, not every such curve was filed as active; the % refers to the signal ratio; also: potency is read from the fitted curve at half-maximal effect; as to activation: % of control where 0% means no effect); settings: HCT-116 p53RE-bla, beta-lactamase FRET ratio, 16 h; activation: stronger effect = higher value
Method in brief: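 p53RE-bla HCT-116 cells carrying a beta-lactamase reporter under p53 response elements were exposed to compounds for 16 hours at 37 C. Reporter activity read as fluorescence after 2 hours at room temperature with LiveBLAzer B/G FRET substrate.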

[17] = target: Glucagon-like peptide 1 receptor (Homo sapiens) (UniProt P43220); assay: qHTS of GLP-1 Receptor Agonists: LOPAC Validation (AID 624148);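 also: 0% is about no effect; higher luminescence signal means agonism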
Method in brief: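 HEK293 cells stably co-expressing GLP-1R and a cAMP-responsive luciferase reporter, plated 12 hours before compound, then incubated 4-6 hr at 37 deg C. Luminescence read 12 min after detection reagent.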

[18] = qHTS of Nrf2 Activators: LOPAC Validation (AID 624149); also: 0% is about no effect
Method in brief: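 AREc32_Fluc cells, 1000/well in OPTI-MEM with 5% FBS, grown overnight, then exposed to compounds for 24 hr at 37 deg C, 5% CO2. ARE-driven firefly luciferase read by Steady-Glo luminescence after 30 min at RT.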

Luciferin 4-monooxygenase (Photinus pyralis), sequence (P08659 whole entry, looked up): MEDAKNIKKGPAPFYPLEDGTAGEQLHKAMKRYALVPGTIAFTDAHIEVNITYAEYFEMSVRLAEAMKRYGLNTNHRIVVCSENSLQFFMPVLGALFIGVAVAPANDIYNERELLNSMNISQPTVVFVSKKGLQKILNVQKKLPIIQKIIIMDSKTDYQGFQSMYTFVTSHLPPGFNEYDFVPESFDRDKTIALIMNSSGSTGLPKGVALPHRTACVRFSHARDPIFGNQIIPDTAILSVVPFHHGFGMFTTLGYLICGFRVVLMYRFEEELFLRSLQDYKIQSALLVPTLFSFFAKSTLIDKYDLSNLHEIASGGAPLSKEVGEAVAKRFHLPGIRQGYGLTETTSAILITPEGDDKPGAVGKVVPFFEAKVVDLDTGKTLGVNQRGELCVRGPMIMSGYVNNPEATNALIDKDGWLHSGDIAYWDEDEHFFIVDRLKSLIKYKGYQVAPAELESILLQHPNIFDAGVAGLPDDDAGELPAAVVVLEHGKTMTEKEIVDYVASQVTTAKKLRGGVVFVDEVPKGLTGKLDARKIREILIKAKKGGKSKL
Glutaminase kidney isoform, mitochondrial (Homo sapiens), sequence (O94925 whole entry, looked up, canonical isoform): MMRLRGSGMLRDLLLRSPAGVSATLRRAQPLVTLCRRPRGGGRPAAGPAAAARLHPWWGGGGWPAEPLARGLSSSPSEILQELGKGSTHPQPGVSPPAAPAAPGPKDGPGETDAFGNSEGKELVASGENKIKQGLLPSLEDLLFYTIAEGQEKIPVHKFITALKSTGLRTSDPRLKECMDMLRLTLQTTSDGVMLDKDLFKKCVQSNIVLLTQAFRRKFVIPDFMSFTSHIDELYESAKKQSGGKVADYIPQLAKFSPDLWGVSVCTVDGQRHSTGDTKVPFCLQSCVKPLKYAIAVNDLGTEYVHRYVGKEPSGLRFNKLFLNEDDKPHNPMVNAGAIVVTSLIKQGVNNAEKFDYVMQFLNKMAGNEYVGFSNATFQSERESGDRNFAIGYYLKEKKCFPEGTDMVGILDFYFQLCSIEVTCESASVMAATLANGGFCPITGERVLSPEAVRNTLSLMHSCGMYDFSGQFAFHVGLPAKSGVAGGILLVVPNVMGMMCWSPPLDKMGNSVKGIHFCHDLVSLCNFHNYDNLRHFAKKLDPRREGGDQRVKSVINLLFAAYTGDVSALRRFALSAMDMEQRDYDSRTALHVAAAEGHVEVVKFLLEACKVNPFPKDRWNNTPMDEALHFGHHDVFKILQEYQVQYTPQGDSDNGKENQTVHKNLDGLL
Voltage-gated inwardly rectifying potassium channel KCNH2 (Homo sapiens), sequence (Q12809 whole entry, looked up): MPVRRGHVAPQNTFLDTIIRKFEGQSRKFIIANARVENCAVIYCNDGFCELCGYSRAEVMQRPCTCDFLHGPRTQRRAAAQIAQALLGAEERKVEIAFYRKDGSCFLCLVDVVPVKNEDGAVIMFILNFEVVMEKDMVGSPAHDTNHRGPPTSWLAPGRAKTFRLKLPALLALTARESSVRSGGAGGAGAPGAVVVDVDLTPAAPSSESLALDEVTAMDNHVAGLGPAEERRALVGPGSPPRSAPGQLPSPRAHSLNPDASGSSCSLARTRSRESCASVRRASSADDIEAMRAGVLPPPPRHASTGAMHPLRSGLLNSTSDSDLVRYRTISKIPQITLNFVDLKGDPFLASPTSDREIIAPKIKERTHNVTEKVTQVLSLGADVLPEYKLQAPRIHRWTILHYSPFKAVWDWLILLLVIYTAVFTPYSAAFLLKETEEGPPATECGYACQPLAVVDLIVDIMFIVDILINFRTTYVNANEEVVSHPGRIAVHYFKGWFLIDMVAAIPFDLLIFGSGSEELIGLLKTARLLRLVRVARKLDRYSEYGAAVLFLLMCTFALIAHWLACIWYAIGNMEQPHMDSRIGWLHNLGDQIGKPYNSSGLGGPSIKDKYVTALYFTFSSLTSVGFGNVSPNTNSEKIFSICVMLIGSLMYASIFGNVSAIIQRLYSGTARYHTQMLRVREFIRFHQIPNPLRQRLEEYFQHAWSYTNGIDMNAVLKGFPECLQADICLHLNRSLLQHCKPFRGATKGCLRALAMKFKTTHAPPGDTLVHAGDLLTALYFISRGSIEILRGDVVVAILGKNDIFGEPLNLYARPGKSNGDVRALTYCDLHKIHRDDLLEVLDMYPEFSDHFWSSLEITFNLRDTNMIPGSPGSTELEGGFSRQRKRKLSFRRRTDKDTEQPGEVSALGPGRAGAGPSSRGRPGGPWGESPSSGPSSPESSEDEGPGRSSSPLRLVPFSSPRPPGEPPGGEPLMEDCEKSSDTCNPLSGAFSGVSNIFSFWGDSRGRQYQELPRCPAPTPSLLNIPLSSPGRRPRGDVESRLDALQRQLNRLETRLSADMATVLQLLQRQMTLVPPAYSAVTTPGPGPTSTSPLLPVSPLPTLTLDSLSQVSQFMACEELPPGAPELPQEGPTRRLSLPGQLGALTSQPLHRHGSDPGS
Glucagon-like peptide 1 receptor (Homo sapiens), sequence (P43220 whole entry, looked up): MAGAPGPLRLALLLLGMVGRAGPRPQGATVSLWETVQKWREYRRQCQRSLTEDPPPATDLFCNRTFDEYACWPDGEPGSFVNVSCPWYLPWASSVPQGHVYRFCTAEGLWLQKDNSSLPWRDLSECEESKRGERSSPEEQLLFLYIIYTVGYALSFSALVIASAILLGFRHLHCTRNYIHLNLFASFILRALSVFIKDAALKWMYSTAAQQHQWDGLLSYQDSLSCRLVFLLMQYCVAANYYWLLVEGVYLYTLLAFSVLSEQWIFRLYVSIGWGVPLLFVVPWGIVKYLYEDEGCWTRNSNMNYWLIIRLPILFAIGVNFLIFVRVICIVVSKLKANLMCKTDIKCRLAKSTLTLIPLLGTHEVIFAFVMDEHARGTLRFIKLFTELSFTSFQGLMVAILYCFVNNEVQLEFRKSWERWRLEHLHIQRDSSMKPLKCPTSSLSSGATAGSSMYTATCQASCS

## CC(=O)[O][Hg][c]1ccccc1
[1]
  Potency: 14.1 µM (active) and 25.1 µM (active)
[2]
  Potency: 2.56 µM (active)
[3]
  Potency: 0.907 µM (active)
[4]
  Potency: 1.14 µM (active)
[5]
  Potency: 47.3 µM (active)

## C#CC1(O)CCC2C3CCC4=CC(=O)CCC4(C)C3CCC21C (stereo not drawn)
[4]
  Potency: inactive

## Cc1ccc(Cl)c(O)c1
[4]
  Potency: inactive

## COc1ccc2c(c[n+](C)c3c4cc5c(cc4ccc23)OCO5)c1OC
[6]
  Potency: 23.5 µM (active)
[7]
  viability (% of control): 3.33%
[8]
  viability, percent of control: 4.88%
[9]
  Potency: 2.96 µM (active)

## Cc1nc(-c2ccc(-c3ccc(C(=O)N4CCc5cc6c(cc54)C4(CCN(C)CC4)CO6)cc3)c(C)c2)no1
[6]
  Potency: inactive
[10]
  outcome: inactive
[7]
  viability (% of control): 2.26%
[8]
  viability, percent of control: 1.18%

## Nc1cccc2c(N)cccc12
[5]
  Potency: 27.3 µM (active)

## [Cl][In]([Cl])[Cl]
[2]
  Potency: 14.8 µM (active)
[5]
  Potency: 29.8 µM (active)

## c1ccc(C2(c3ccccc3)CC2C2=NCCN2)cc1 (stereo not drawn)
[2]
  Potency: inactive
[3]
  Potency: inactive
[4]
  Potency: inactive
[11]
  Potency: inactive
[12]
  outcome: inactive
[13]
  Potency: inactive

## CC[C@@H](C(=O)O)C1CC[C@H](C)C([C@@H](C)[C@H](O)[C@H](C)C(=O)[C@H](CC)C2O[C@]3(C=C[C@@H](O)[C@]4(CC[C@@](C)(C5CC[C@](O)(CC)[C@H](C)O5)O4)O3)[C@H](C)C[C@@H]2C)O1 (stereo partly drawn)
[6]
  Potency: 8.33 µM (active)
[14]
  Potency: 11.9 µM (active)

## C1=CCOCc2cc(ccc2OCCN2CCCC2)Nc2nccc(n2)-c2cccc(c2)OCC1
[14]
  Potency: 0.943 µM (active)

## CC1CC(C)C(=O)C(C(O)CC2CC(=O)NC(=O)C2)C1 (stereo not drawn)
[6]
  Potency: inactive
[10]
  outcome: inactive
[14]
  Potency: 1.09 µM (active)
[7]
  viability (% of control): 1.51% [at 92.2 µM]
[8]
  viability, percent of control: 43.6% [at 92.2 µM]
[15]
  Potency: 1.91 µM (active)
[9]
  Potency: 17.1 µM (active)

## C=CCON=C(C[C@H]1O[C@@H]2O[C@]3(C)CC[C@@H]4[C@H](C)CC[C@@H]([C@H]1C)[C@@]24OO3)[C@H]1O[C@@H]2O[C@]3(C)CC[C@H]4[C@H](C)CC[C@@H]([C@@H]1C)[C@@]24OO3
[10]
  outcome: inactive
[14]
  Potency: 16.8 µM (active)
[7]
  viability (% of control): 10.2%
[8]
  viability, percent of control: 30.4%
[15]
  Potency: 0.0833 µM (active)
[9]
  Potency: inactive

## CC[C@@H](C(N)=O)N1CCCC1=O
[11]
  Potency: inactive
[12]
  outcome: inactive
[13]
  Potency: inactive

## Nc1ccc([N+](=O)[O-])cc1O
[5]
  Potency: 13.3 µM (active) and 15.4 µM (active)

## c1cc(-c2cnn3cc(-c4ccc(OCCN5CCCCC5)cc4)cnc23)ccn1
[14]
  Potency: 9.43 µM (active)
[9]
  Potency: 23.5 µM (active)

## Cc1cnc(Nc2ccc(F)cc2Cl)nc1-c1c[nH]c(C(=O)N[C@H](CO)c2cccc(Cl)c2)c1
[6]
  Potency: 26.4 µM (active)
[14]
  Potency: 16.8 µM (active)

## CO[C@H]1C=CC=C(C)C(=O)NC2=CC(=O)C(NCCN(C)C)=C(C[C@@H](C)C[C@H](OC)[C@@H](O)[C@@H](C)C=C(C)[C@@H]1OC(N)=O)C2=O
[6]
  Potency: 20.9 µM (active)
[14]
  Potency: 0.0008 µM (active)

## CCCCCC[C@H]1C(=O)O[C@H](C)[C@H](NC(=O)c2cccc(NC=O)c2O)C(=O)O[C@@H](C)[C@@H]1OC(=O)CC(C)C
[5]
  Potency: 4.33 µM (active)
[16]
  Potency: 0.02 µM (active)

## COc1nn(CSP(=S)(OC)OC)c(=O)s1
[5]
  Potency: inactive
[16]
  activation: 0.0507% (inactive)

## CC1=NN=C(c2ccc(N)cc2)c2cc3c(cc2C1)OCO3
[12]
  outcome: inactive
[17]
  outcome: inactive
[18]
  outcome: inactive
[13]
  Potency: inactive
